AmpC inh no det: inhibitors of E. coli AmpC beta-lactamase without detergent | P00811 | AmpC nitrocefin hydrolysis, absorbance 480 nm, no detergent | Potency, µM (top dose mostly 28.7 µM), for inactives: top-dose activity change, negative = inhibition | actives 1.8% (n = 71,000) | AID 585; also: % of control where 0% means no effect
Target sequence (P00811 whole entry, looked up): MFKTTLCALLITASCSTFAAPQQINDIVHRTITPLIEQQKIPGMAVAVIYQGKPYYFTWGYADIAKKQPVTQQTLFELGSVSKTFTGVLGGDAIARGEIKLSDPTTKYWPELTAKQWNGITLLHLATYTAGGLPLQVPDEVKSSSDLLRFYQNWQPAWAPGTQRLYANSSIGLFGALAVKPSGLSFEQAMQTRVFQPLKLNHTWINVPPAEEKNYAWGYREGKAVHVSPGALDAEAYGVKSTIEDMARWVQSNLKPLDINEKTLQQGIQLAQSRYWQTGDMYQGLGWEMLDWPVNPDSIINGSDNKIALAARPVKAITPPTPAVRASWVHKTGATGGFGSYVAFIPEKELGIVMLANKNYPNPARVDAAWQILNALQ
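AmpC in 20 mM phosphate buffer pH 7.0 was preincubated 15 min at room temperature with compounds. Nitrocefin (800 uM stock) was then added and hydrolysis followed at 480 nm every 20 s for 4 min.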
LT uptake inh: inhibitors of anthrax lethal toxin internalization; AID 912; Cells, anthrax lethal toxin internalization, FRET ratio (460/530); Potency, µM (top dose mostly 40 µM), without a hit: at the highest dose activity change, negative = inhibition, usual class: inhibitors; actives 0.67% (n = 70,000); also: % is scaled to controls: 0 for no effect and ±100 for the full control effect; nearly all actives have a fitted effect of over 50% in size
AmpC det inh: inhibitors of E. coli AmpC beta-lactamase with detergent. Potency, µM (titrated, usually from 28.7 µM), without a hit: at the top dose activity change, negative = inhibition. purified AmpC, nitrocefin hydrolysis with detergent. actives 0.09% (n = 71,000). P00811. AID 584; active = well fitted curve in the direction sought with a large enough effect; inconclusive = small, poorly fitted or top-dose-only effect; also: % is scaled to controls: 0 for no effect and ±100 for the full control effect
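E. coli AmpC (5.3 nM) in 20 mM phosphate pH 7.0 with 0.01% Triton X-100, preincubated 15 min RT with compound; nitrocefin (2 uL of 800 uM stock) hydrolysis followed by 480 nm absorbance every 20 s over 4 min.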
SmPrx2 inh: inhibitors of Schistosoma mansoni peroxiredoxin 2 | S. mansoni Prx2 activity coupled to TGR/GSH (TGR is thioredoxin glutathione reductase), NADPH fluorescence loss, qHTS | Potency, µM | actives 0.07% (n = 65,000) | AID 448
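Coupled assay in which S. mansoni TGR passes NADPH reducing equivalents via glutathione to Prx2, which reduces H2O2. Compounds were preincubated 15 min at room temperature with 25 nM TGR/50 nM Prx2 mix. Kinetic NADPH fluorescence loss (ex 365/em 450 nm) was monitored.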
* marks the source's active call; other numbers are inactive results; [ ] = dose if it differs, or a comment. Most compounds without a hit are left out; they make up all but 2.4% or so of the library. Unless noted, calls follow the shape of the full dose curve. Potency is read from the fitted curve at half-maximal effect.

`O=C(CSc1nnc(-c2ccc(Cl)cc2)n1Cc1ccco1)Nc1ccc2c(c1)OCCO2` gave AmpC inh no det active[single pt active], LT uptake inh inconclusive, AmpC det inh -5.9% and SmPrx2 inh >57.
`CCn1cc(C(=O)N2CC(C)CC(C)C2)c(=O)c2cc(S(=O)(=O)N(C)C)ccc21` (stereo not drawn) gave AmpC inh no det 68.3%, LT uptake inh -13.5%, AmpC det inh 6.7% and SmPrx2 inh >57.
For Cn1nc(C(=O)NCCN2CCOCC2)c2ccccc2c1=O the results were AmpC inh no det -6.0%, LT uptake inh -14.4%, AmpC det inh -1.5% and SmPrx2 inh >57.
Screening Cc1ccc2c(c1)NC(=O)C(CC(=O)NCc1cccnc1)O2 (stereo not drawn) returned AmpC inh no det 3.98µM*[single pt active], LT uptake inh -25.1%, AmpC det inh 9.9% and SmPrx2 inh >57.
`CC(=O)NCc1ccc(-c2csc(N)n2)s1` gave AmpC inh no det -11.5%, LT uptake inh 10µM*, AmpC det inh 13.5% and SmPrx2 inh >57.
`O=C(CSc1nc2c(cnn2-c2ccccc2)c(=O)[nH]1)c1ccc(Cl)cc1` gave AmpC inh no det 7.94µM*, LT uptake inh 2.1%, AmpC det inh -1.0% and SmPrx2 inh >57.
`C[C@]12CC[C@@H]3[C@H](CCC4=CC(=O)CC[C@]43C)[C@]1(O)CC[C@@]2(O)C(=O)CO` gave AmpC inh no det -2.7%[5.75 µM], LT uptake inh -4.0%[8 µM], AmpC det inh -1.3%[5.75 µM] and SmPrx2 inh >57.
`COC(=O)c1cc(-c2ccc(OC)c(OC)c2)n[nH]1` gave AmpC inh no det 3.3%, LT uptake inh -12.6%, AmpC det inh -2.5% and SmPrx2 inh >57.
`N#Cc1ccc(NC(=O)Nc2ccc(Cl)cc2)cc1` gave AmpC inh no det inconclusive, LT uptake inh 3.98µM*, AmpC det inh 13.2% and SmPrx2 inh >57.
For Nc1ncnc2c1c(-c1ccc(Oc3ccccc3)cc1)cn2C1CCCC1 the results were AmpC inh no det 27.6%, LT uptake inh 15.8µM*, AmpC det inh 1.2% and SmPrx2 inh >57.
COc1cccc(CNC(=O)c2nnn(CC(=O)Nc3ccc(C)c(C)c3)c2N)c1 was read as AmpC inh no det -8.4%, LT uptake inh -11.5%, AmpC det inh 2.0% and SmPrx2 inh >57.
`CC(C)C[C@@H](CC(=O)N[C@H](CC(=O)N[C@@H]1CCCC[C@H]1C(=O)N[C@H](CC(=O)N[C@@H](CCC(=O)O)CC(=O)O)Cc1ccccc1)C(C)C)NC(=O)[C@@H]1CCCC[C@H]1N` gave AmpC inh no det 143.0%, LT uptake inh -8.6%, AmpC det inh 18.7% and SmPrx2 inh >57.
Screening Nc1nc2c(s1)CC(c1ccccc1)CC2 (stereo not drawn) returned AmpC inh no det 7.94µM*, LT uptake inh 3.7%, AmpC det inh 7.7% and SmPrx2 inh >57.
`Cc1csc(Sc2nc3c(c(=O)[nH]c(=O)n3C)n2CCCc2ccccc2)n1` gave AmpC inh no det 15.8µM*[single pt active], LT uptake inh -13.2%, AmpC det inh -5.0% and SmPrx2 inh >57.
`O=C1c2ccccc2C(Nc2ccccc2F)N1c1cccnc1` (stereo not drawn) gave AmpC inh no det 3.98µM*[single pt active], LT uptake inh -0.2%, AmpC det inh 13.4% and SmPrx2 inh >57.
For COc1cc(NC2c3ccccc3C(=O)N2c2ccc(C)cn2)cc(OC)c1OC (stereo not drawn) the results were AmpC inh no det 75.8%, LT uptake inh 5.8%, AmpC det inh 12.9% and SmPrx2 inh >57.
`CC1CCCCN1CCNC(=O)c1cnn2ccccc12` (stereo not drawn) gave AmpC inh no det 3.16µM*[single pt active], LT uptake inh -9.4% and AmpC det inh 13.9%.
c1ccc(CCN2CCOCC2)nc1 was read as AmpC inh no det -25.3%[5.75 µM], LT uptake inh inconclusive, AmpC det inh 0.3%[5.75 µM] and SmPrx2 inh >57.
Screening CC(=O)OC1c2ccccc2C(=O)N1c1ccccc1C (stereo not drawn) returned AmpC inh no det 3.98µM*[single pt active], LT uptake inh -9.2%, AmpC det inh 15.0% and SmPrx2 inh >57.
C[C@@]12CC[C@H]3[C@@H](CC[C@H]4C[C@@H](O)CC[C@]43C)[C@H]1CC[C@@H]2C(=O)C[C@H](O)C(F)(F)F was read as AmpC inh no det 21.0%[5.75 µM], LT uptake inh 10.0%[8 µM], AmpC det inh -1.4%[5.75 µM] and SmPrx2 inh >57.
Screening Cc1ccc(-c2noc(CN3C(C)CCCC3C)n2)cc1 (stereo not drawn) returned AmpC inh no det 3.98µM*[single pt active], LT uptake inh -12.1%, AmpC det inh 12.3% and SmPrx2 inh >57.
`O=C(Nc1ccc2c(c1)OCO2)C1CCN(S(=O)(=O)c2cccs2)CC1` gave AmpC inh no det inconclusive, LT uptake inh -10.3%, AmpC det inh 10.1% and SmPrx2 inh >57.
For O=C1C(C2=C(O)c3ccccc3C2=O)=Nc2ccccc21 the results were AmpC inh no det 12.6µM*, LT uptake inh -5.7%, AmpC det inh 10.9% and SmPrx2 inh >57.
